RE007 growth inh = less growth of the S. pombe RE007 Vpr strain. hit rate 0.21% among 360,000. Potency, µM (top dose mostly 92.2 µM), inactives show top-dose activity change, negative = less growth, hits mostly inhibitors. AID 651644. S. pombe RE007 Vpr strain, BacTiter-Glo ATP luminescence, 24 h; active = well fitted falling curve with a large enough effect; inconclusive = small, poorly fitted or top-dose-only effect; inactive = no such curve, though single readings can be large or run the other way; note: nearly all actives have a fitted effect of over 50% in size
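Fission yeast RE007 carrying one integrated HIV-1 vpr copy, seeded at OD 0.01 in PMG+AL medium with 23 nL pinned compound. Grown 24 h at 30 degrees; viability read by BacTiter-Glo luminescence after 5 min.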
FBPA Giardia inh = inhibitors of Giardia lamblia fructose-1,6-bisphosphate aldolase; Potency, µM (series often up to 59.6 µM), without a hit: top-dose activity, negative = inhibition, most hits filed as inhibitors; purified Giardia FBPA; hit rate 0.71% among 290,000; AID 2451; note: nearly all actives have a fitted effect of over 55% in size
Target sequence (A8B2U2 whole entry, looked up): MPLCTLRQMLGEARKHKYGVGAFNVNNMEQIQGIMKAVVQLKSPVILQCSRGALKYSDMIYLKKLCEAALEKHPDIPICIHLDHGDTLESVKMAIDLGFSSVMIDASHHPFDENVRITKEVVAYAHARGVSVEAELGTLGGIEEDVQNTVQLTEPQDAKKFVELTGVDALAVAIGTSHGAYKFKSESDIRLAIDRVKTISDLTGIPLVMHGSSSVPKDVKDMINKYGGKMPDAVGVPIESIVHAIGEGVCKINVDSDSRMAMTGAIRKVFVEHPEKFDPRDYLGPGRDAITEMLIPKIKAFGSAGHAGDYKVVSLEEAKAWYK
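40 nM FBPA preincubated 10 min at RT with compound (up to 57.5 uM final), then substrate plus GAPDH/TPI/NAD/arsenate coupling and diaphorase/resazurin added. Fluorescence read after 20 min at RT, 525/598 nm.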
AmpC inh detg = blocks E. coli AmpC beta-lactamase in detergent assay; P00811; AmpC hydrolysis of nitrocefin, absorbance 480 nm, 0.01% Triton; Potency, µM (series often up to 114 µM), for the others: at the highest dose activity change, negative = inhibition, actives largely listed as inhibitors; hit rate 0.041% among 370,000; AID 485294;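 note: 0% = no-compound wells and -100% = no-enzyme wells; nearly all actives have a fitted effect of over 25% in size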
Target sequence (P00811 whole entry, looked up): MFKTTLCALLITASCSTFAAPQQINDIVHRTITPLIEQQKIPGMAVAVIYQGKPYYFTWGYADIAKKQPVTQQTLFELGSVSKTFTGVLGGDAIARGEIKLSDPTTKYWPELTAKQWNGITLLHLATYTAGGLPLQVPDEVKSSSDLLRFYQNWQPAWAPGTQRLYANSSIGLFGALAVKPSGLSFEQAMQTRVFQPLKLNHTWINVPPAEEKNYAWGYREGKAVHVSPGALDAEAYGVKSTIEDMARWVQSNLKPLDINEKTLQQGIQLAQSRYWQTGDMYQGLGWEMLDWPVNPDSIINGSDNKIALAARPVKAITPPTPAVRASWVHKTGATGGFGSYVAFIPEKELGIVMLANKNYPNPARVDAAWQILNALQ
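AmpC (5.3 nM in the dispensed reagent) in 20 mM phosphate pH 7.0 with 0.01% (detergent screen) or 0.0001% Triton X-100 was preincubated with compounds for 15 min at room temperature. Nitrocefin was then added from an 800 uM solution, and hydrolysis was followed at 480 nm.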
AmpC no deterg = blocks E. coli AmpC beta-lactamase in detergent-free assay. AmpC nitrocefin hydrolysis, absorbance 480 nm, 0.0001% Triton. AID 485341. hit rate 0.52% among 330,000. Potency, µM (top dose mostly 57.1 µM), for the others: at the highest dose activity change, negative = inhibition, most hits filed as inhibitors. P00811;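 note: plate controls were no compound for no effect and no enzyme for full effect; nearly all actives have a fitted effect of over 20% in size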
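20 mM phosphate pH 7.0 + 0.01% (detergent screen) or 0.0001% Triton X-100; 5.3 nM AmpC reagent; cpd preinc 15 min RT; nitrocefin (800 uM stock) to start; A480 q20 s × 4 min; Activity was normalised to no-enzyme and no-compound control wells.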
Sm TGR inh = inhibitors of Schistosoma mansoni thioredoxin glutathione reductase. Q962Y6. purified TGR, DTNB reduction, TNB absorbance 405 nm. Potency, µM (highest dose often 114 µM), for inactives: at the top dose activity change, negative = inhibition, most hits filed as inhibitors. hit rate 3% among 360,000; note: nearly all actives have a fitted effect of over 60% in size
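TGR 20 nM + NADPH 100 uM (dispensed conc.), cpd preinc 15 min RT; start with NADPH (500 uM addition) then DTNB (15 mM addition). Kinetic TNB absorbance, 405 nm filter. Four-parameter Hill fit across titration.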
An asterisk follows results filed as active; ? = inconclusive; / = no result given; [ ] = another dose, or the depositor's remark. Only some compounds are listed: those with a hit (about 3.4% of all), similar ones and a draw of the others. Unless noted, calls come from the whole dose curve; as a rule, active = well fitted curve in the direction sought with a large enough effect; inconclusive = small, poorly fitted or top-dose-only effect, or another doubt; inactive = no such curve, though single readings can be large; an effect the other way counts as inactive or inconclusive. Unless noted, % is set by controls: 0 for no effect and ±100 for the full control effect; potency is the fitted concentration of half-maximal effect.

SMILES	RE007 growth inh	FBPA Giardia inh	AmpC inh detg	AmpC no deterg	Sm TGR inh
CCc1ccc(OCC(=O)NNC(=O)Cc2c(F)cccc2Cl)cc1	4.5%	/	-12.6%	-13.1%	-2.5%
COc1ccc(-c2cc(-c3cc(OC)ccc3O)[nH]n2)cc1	?	-5.5%	?	-33.4%	-0.1%
COc1ccc(C(=O)CCN2CCc3cc(OC)c(OC)cc3C2)cc1	25.1µM*	-4.8%	?	-23.3%	?
CCOC(=O)C(=Cc1ccc(-n2ccnc2)cc1)C(=O)OCC	-25.9%	-4.4%	6.0%	2.8%	12.6µM*
N#Cc1c(N)n(-c2cccc(C(=O)O)c2)c2nc3ccccc3nc12	3.8%	-25.4%	2.3%	-19.7%	0.5%
Cc1ccc(NC2CC(=O)N(c3ccc(C)cc3)C2=O)cc1 (stereo not given)	-11.5%	7.8%	-0.7%	-2.2%	-27.9%
COc1ccc(C(=O)Oc2cccnc2)cc1	-11.9%	8.8%	?	-13.3%	8.0%
Cc1ccc2nsnc2c1NS(=O)(=O)c1c(C)ccc2nsnc12	-11.9%	?	-11.2%	-42.2%	?
CCCOc1cccc(C2/C(=C(/O)c3ccccc3)C(=O)C(=O)N2CCN(C)C)c1 (stereo not given)	3.2%	0.8%	2.8%	-6.9%	-27.3%
CCN1C(=O)[C@H]2[C@@H](c3ccc(-c4ccc(F)cc4)c(OC)c3)N[C@@](CC(C)C)(C(=O)OC)[C@H]2C1=O	/	/	-1.9%	143.8%	39.8µM*
Cn1c(COc2ccc(Cl)cc2)nnc1SCc1ncc(-c2ccccc2)o1	5.2%	-5.5%	3.1%	105.9%	22.4µM*
O=C(O)CC(NC(=O)C12CC3CC(CC(C3)C1)C2)c1ccc(Cl)cc1 (stereo not given)	2.9%	4.6%	-11.2%	-6.8%	0.0%
CC(C)N1C(=S)N(Cc2ccco2)C(=O)C1CC(=O)Nc1ccccc1 (stereo not given)	?	0.6%	-11.6%	-2.4%	39.8µM*
CCCCCCCCCCCCCCCC[n+]1ccc(C(N)=O)cc1	?	6.4%	-23.3%	58.9%	3.8%
O=C(O)/C=C/C(=O)Nc1ccc(N2CCOCC2)nc1N1CCOCC1	4.2%	?	-17.6%	-14.7%	2.24µM*
COc1ccc(CNC(=O)c2ccc(Sc3ccc(Cl)cc3)c(NC(C)=O)c2)c(OC)c1	/	/	2.6%	/	1.4%
CSCCC(NC(=O)c1ccc(Cl)cc1Cl)C(=O)NCc1ccncc1 (stereo not given)	1.8%	/	-11.6%	-3.6%	1.4%
CCC(CC)C(=O)NCCc1cc2c(OC)ccc(OC)c2[nH]c1=O	0.9%	-6.2%	-1.4%	-20.2%	5.3%
COc1ccc(NC(=O)CC2C(=O)N(c3ccc(OC)cc3)C(=O)N2C2CCCCC2)cc1 (stereo not given)	/	/	8.9%	/	56.2µM*
CC12CCC=CC1C(c1cccc(Br)c1)N(Cc1ccccc1)C2=O (stereo not given)	/	0.7%	/	/	/
CCC(=O)Nc1ccc(C(=O)NCCCn2ccnc2)cc1	-5.1%	0.6%	-1.2%	-12.7%	/
CCOC(=O)c1ccc(N2C(=O)CC(N3CC=C(c4ccc(F)cc4)CC3)C2=O)cc1 (stereo not given)	?	-22.5%	1.3%	-0.5%	5.62µM*
Cc1ccc(N(CC(=O)NCc2ccco2)S(=O)(=O)c2ccccc2)cc1	17.0%	3.4%	8.4%	-21.5%	25.1µM*
Cc1cc(NC(=O)c2cccc(S(=O)(=O)N3CCC(C)CC3)c2)no1	0.0%	5.5%	-19.8%	-35.4%	-2.0%
CN(C)c1ccc(CN(C(=O)c2cc3ccccc3oc2=O)C2CCS(=O)(=O)C2)cc1 (stereo not given)	4.5%	/	-5.5%	-4.5%	-4.6%
SMILES	RE007 growth inh	FBPA Giardia inh	AmpC inh detg	AmpC no deterg	Sm TGR inh
O=C(Nc1ncccc1O)c1cccc(S(=O)(=O)N2CCCc3ccccc32)c1	-21.2%	/	-6.0%	-38.3%	-15.9%
COc1ccc(NS(=O)(=O)c2ccc(N3CCOCC3)c(NC(=O)C(C)C)c2)cc1	-10.8%	0.3%	0.9%	-14.1%	22.5%
COc1ccc(/C(O)=C2/C(=O)C(=O)N(CCN3CCOCC3)C2c2ccccn2)cc1OC (stereo not given)	81.1%	?	-3.7%	7.4%	50.1µM*
CC1(C)NC(=S)NC1=S	2.4%	/	/	/	/
COCCCNC(=S)N1CCN(c2ccccc2)CC1	-9.3%	6.3%	5.7%	-8.2%	4.5%
Cc1cc(/C=C2\C(=O)NC(=O)N(c3cccc(F)c3)C2=O)c(C)n1-c1cc(C(=O)O)cc(C(=O)O)c1	3.6%	7.1%	-9.4%	-29.2%	?
CCCCn1c(NC(=O)c2ccco2)c(S(=O)(=O)c2ccc(C)cc2)c2nc3ccccc3nc21	-13.4%	?	-12.5%	-35.6%	?
Cc1cc(O)c(C(=O)/C=C/c2ccccc2O)c(=O)o1	1.3%	-10.5%	-0.1%	-49.0%	?
Cc1ccnc(NC(c2ccsc2)c2ccc3ccc(C)nc3c2O)c1 (stereo not given)	-11.9%	-4.8%	-5.4%	-51.4%	/
Cc1cccc(C)c1NC(=O)C1c2cccc[n+]2CC(=O)N1Cc1ccc2c(c1)OCO2 (stereo not given)	0.2%	-7.2%	-0.4%	-17.4%	-13.1%
CC1(C)CC2CC(C)(CN2S(=O)(=O)c2cccc(C(=O)OCC(N)=O)c2)C1 (stereo not given)	1.9%	/	?	?	39.8µM*
COc1ccc(C(Nc2cc(C)ccn2)c2ccc3ccc(C)nc3c2O)cc1 (stereo not given)	-4.7%	2.6%	-2.0%	-5.4%	0.398µM*
ClCC1=Nc2cccc3cccc(c23)N1	/	?	-9.7%	-19.7%	28.2µM*
Cc1cc2oc(C(=O)N(Cc3ccco3)C3CCS(=O)(=O)C3)cc(=O)c2cc1Cl (stereo not given)	-6.9%	-0.4%	-9.1%	?	50.1µM*
CCOC(=O)CCCCC(=O)c1[nH]c(=O)[nH]c1C[n+]1ccccc1	/	-5.7%	1.5%	-14.1%	6.31µM*
O=C1NC(=O)N(c2ccc(Cl)cc2)C(=O)/C1=C/c1coc2ccc(O)cc2c1=O	-9.4%	-4.5%	0.8%	-33.1%	1µM*
O=C(CCl)Nc1nccs1	36.2%	-9.8%	3.5%	-9.9%	3.16µM*
O=C(C#Cc1cccc([N+](=O)[O-])c1)c1ccccc1	/	-0.6%	1.1%	-27.7%	-28.6%
O=c1c(O)c(-c2ccc(O)c(O)c2)oc2ccccc12	/	-27.4%	/	/	/
NC(=O)c1c(NC(=O)CSc2nnc(Cc3ccccc3)n2Cc2ccco2)sc2c1CCC2	13.2%	4.4%	-7.7%	-20.9%	25.1µM*
Cc1ccc2nc(SCCCCOc3ccccc3)[nH]c2c1	56.2µM*	-10.1%	6.3%	-29.8%	13.4%
Cc1cc(Cl)ccc1OCC(=O)Nc1nc(-c2cccs2)cs1	?	-0.2%	1.4%	17.8µM*	5.8%
O=C(CCl)N(c1ccccc1)C1CCCCC1	13.1%	?	-4.5%	-3.9%	3.16µM*
O=C1C(=O)N(CCN2CCOCC2)C(c2ccccn2)/C1=C(/O)c1ccccc1 (stereo not given)	6.0%	?	-5.3%	37.1%	?
COc1cc(/C=C2\C(=O)N(c3ccccc3)N=C2C)ccc1Oc1ccc([N+](=O)[O-])cc1[N+](=O)[O-]	/	-27.1%	-22.2%	-32.8%	14.1µM*
COc1cc2c(cc1OC)C1=C(C#N)CN(CC(=O)O)CN1CC2	6.1%	-22.8%	-11.0%	45.5%	35.5µM*
